The values below come from PubChem BioAssay (NCATS).

Each structure is given as a SMILES string. Inconclusive results are not listed. Entries that show only a call come without a potency. Active and inactive are the calls of the source. Calls come from the whole dose curve; as a rule, active = well fitted cell-killing curve with a large enough effect; inconclusive = small, poorly fitted or top-dose-only effect, or effect the other way; inactive = flat fitted curve, though single readings scatter. Where a SMILES comes first, the peptide text is derived from it. [ ]: non-standard residue; d: D form. 2Abz = Nc1ccccc1C(=O)O

One assay relates to HeLa. The experiment in a line: Primary qHTS to identify gynecologic anti-cancer compounds using libraries of approved drugs and bioactive compounds (AID 1345084). Note: nearly all actives have a fitted effect of over 55% in size. The note with it: Gynecologic cancer cell panel viability, ATPlite luminescence, 48 h; series mostly up to 57.5 µM. The method, boiled down:
(§1)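 Cell viability after 48 h drug treatment, ATPlite luminescence readout; five doses.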
On the technique in general: In qHTS, concentration-response curves come from the screen itself.
For `CCC(=O)N[C@@H]1Cc2ccccc2[C@H](c2ccccc2)C1`, the Potency result is “inactive”.

As for `CCC(C)C1NC(=O)C2CCCN2C(=O)C(C(C)C)NC(=O)c2ccccc2NC(=O)C(Cc2ccc(O)cc2)NC(=O)C(C)NC(=O)C(C(C)O)NC1=O` (stereo not drawn) (cyclo([2Abz]VPITAY); configuration not given here), the Potency entry is “inactive”.

Turning to `C=C1CCC2C(C)(C(=O)O)CC(O)CC2(C)C1CC/C(C)=C/C(=O)O` (stereo not drawn), the Potency result is “inactive”.

As to `COc1cc([C@@H]2Oc3c(OC)cc(CCCO)cc3[C@@H]2CO[C@@H]2O[C@H](CO)[C@@H](O)[C@H](O)[C@H]2O)ccc1O`, the Potency entry was “inactive”.

Consider `COc1cccc(-c2ccc([C@@H](Oc3cc(-c4ccc(C[C@H](N)C(=O)O)cc4)nc(N)n3)C(F)(F)F)cc2)c1`, for which the Potency result is “inactive”.

As for `CCNC(=O)CCC/C=C\C[C@@H]1[C@@H](/C=C/C(O)CCc2ccccc2)[C@@H](O)C[C@@H]1O` (stereo partly drawn), the Potency entry is “inactive”.

Take `Cc1[nH]cnc1C1CCN(c2nc3cccc4c3n2CCC4=O)CC1`: the Potency result was “inactive”.

In the case of `C=C(C)[C@@H](C)[C@H]1O[C@]23C[C@]4(CO2)C(CCC2[C@@]5(C)CC[C@H](O[C@@H]6OC[C@H](O)[C@H](O[C@@H]7O[C@H](CO)[C@@H](O)[C@H](O)[C@H]7O)[C@H]6O[C@@H]6O[C@@H](CO)[C@H](O)[C@H]6O)C(C)(C)C5CC[C@]24C)C3[C@@](C)(O)[C@@H]1OC(C)=O` (stereo partly drawn), the activity change, negative = cytotoxicity was -18.1% [at 11.6 µM] (inactive).

As for `C/C1=C\C[C@H](O[C@@H]2O[C@H](CO)[C@@H](O)[C@H](O)[C@H]2O)/C(C)=C/[C@H]2OC(=O)[C@H](C)[C@@H]2CC1`, the Potency entry is “inactive”.

On to `COC(=O)[C@H](CC1C=NC=N1)NCC12CC3CC(CC(C3)C1)C2` (stereo partly drawn), for which the Potency entry is “inactive”.

In the case of `CC(C)C1=CCC(C)(O)C(OC2OC(CO)C(O)C(O)C2O)C1` (stereo not drawn), the Potency result was “inactive”.

With `COc1cc(NC(=O)c2ccccn2)ccc1Cl`, the Potency result is “inactive”.

Consider `NCCOCCOCCNC(=O)Cc1ccc(Nc2nc(NCc3ccc(F)cc3)nc(NCC3CCCCC3)n2)cc1`, for which the Potency entry was “inactive”.

Consider `CCC(NC(=O)CC(NC(=O)C(CO)NC(=O)C(CC)NC(=O)c1ccc[nH]1)c1ccccc1)C(=O)O` (stereo not drawn), for which the Potency result was “inactive”.

For the compound `C=C1C[C@]23C[C@H]1CC[C@H]2[C@@]12C=C[C@H](O)[C@@](C)(C(=O)O1)[C@H]2[C@@H]3C(=O)O`, the Potency entry is “inactive”.

For the compound `CC(C)CC(=O)OC[C@H]1O[C@@](COC(=O)CC(C)C)(O[C@H]2O[C@H](CO)[C@@H](O)[C@H](O)[C@H]2O)[C@@H](OC(=O)CC(C)C)[C@@H]1OC(=O)CC(C)C`, the Potency entry was “inactive”.

Regarding `COc1cc(C2c3cc(O)c(OC)cc3CC(CO)C2CO)ccc1O` (stereo not drawn), the Potency entry was “inactive”.

For `N#CCc1ccc(O)cc1O[C@@H]1O[C@H](CO)[C@@H](O)[C@H](O)[C@H]1O`, the Potency result is “inactive”.

On to `C=C1C[C@@]23CC[C@@H]4[C@](C)(C(=O)O)CCC[C@@]4(C)C2=CC[C@H]1C3`, for which the Potency result is “inactive”.

Take `C[C@@H]1O[C@@H](O[C@H]2[C@H](OC(C#N)c3ccc(O)cc3)O[C@H](CO)[C@@H](O)[C@@H]2O)[C@H](O)[C@H](O)[C@H]1O` (stereo partly drawn): the Potency result is “inactive”.

The test system of another assay is Hek293T. Described as above. The note with it: Gynecologic cancer cell panel viability, ATPlite luminescence, 48 h, control line for the selectivity index; series mostly up to 57.5 µM. The gist of the method: as §1
With `CC(=O)O[C@H](C[C@@H](C)[C@H]1C(=O)[C@H](O)[C@@]2(C)[C@@H]3CCC4C(C)(C)[C@@H](O[C@@H]5OC[C@H](O)[C@H](O)[C@H]5O)CC[C@@]45C[C@@]35CC[C@]12C)[C@@H]1OC1(C)C` (stereo partly drawn), the Potency entry is “inactive”.

As to `CC1OC(OC2C(C)OC(OC3C(OC(=O)/C=C/c4ccc(O)cc4)C(CO)OC(OC4(COC(=O)/C=C/c5ccc(O)cc5)OC(CO)C(O)C4O)C3OC3OCC(O)(CO)C3O)C(O)C2O)C(O)C(O)C1O` (stereo not drawn), the activity change, negative = cytotoxicity is 0.502% [at 11.6 µM] (inactive).

Turning to `CC(/C=C/[C@]1(O)[C@@]2(C)CO[C@@]1(C)C[C@@H](O)C2)=C\C(=O)O[C@@H]1O[C@H](CO)[C@@H](O)[C@H](O)[C@H]1O`, the Potency result is “inactive”.

In the case of `C=C1C(=O)OC2CC(C)=C(C(C)CCCO[C@@H]3O[C@H](CO)[C@@H](O)[C@H](O)[C@H]3O)C(O)C12` (stereo partly drawn), the Potency entry was “inactive”.

With `O=C(O[C@H]1[C@@H]2C[C@@H]3OC[C@@](O)([C@H]2[C@H](O[C@@H]2O[C@H](CO)[C@@H](O)[C@H](O)[C@H]2O)O3)[C@@H]1O)c1ccccc1`, the Potency result was “inactive”.

For `CC(=O)c1c(C)cc(O)cc1O[C@@H]1O[C@H](CO)[C@@H](O)[C@H](O)[C@H]1O`, the Potency result was “inactive”.

Consider `CC1CCC(=O)CC(O)C(O)CC(=O)O1` (stereo not drawn), for which the Potency result was “inactive”.

Consider `CC1(C)CC2C(O)C3=C(CC(C)(O)C2C1)C(=O)OC3O` (stereo not drawn), for which the Potency result was “inactive”.

On to `CC[C@H](/C=C/[C@@H](C)[C@H]1CC[C@H]2[C@@H]3CC=C4C[C@@H](O)CC[C@]4(C)[C@H]3CC[C@]12C)C(C)C`, for which the activity change, negative = cytotoxicity is 4.66% [at 6.55 µM] (inactive).

Take `CC(=O)O[C@H]1[C@H](C)[C@@H](O)[C@H]2[C@@H]1C=C(C(=O)O)[C@H]1C[C@@H]3[C@H]([C@H]21)[C@H]1C(=O)O[C@@H]2CC[C@@]3(C)O[C@]1(O)[C@@H]2C`: the Potency result was “inactive”.

As to `CC(=O)OC(CSC1CCC(=O)OC(C)CCC(=O)C1)C(=O)O` (stereo not drawn), the Potency result was “inactive”.

For the compound `CC(/C=C/C1(O)C(C)CC(O)CC1(C)C)OC1OC(CO)C(O)C(O)C1O` (stereo not drawn), the Potency entry was “inactive”.

Consider `CC(=O)N[C@H]1CCN(c2ccc(C3=NOC(CN[S+](=O)([O-])C(C)C)C3)cc2F)C1` (stereo partly drawn), for which the Potency entry is “inactive”.

Consider `CC1CCC2C(C)(C)C(O)CCC2(C)C12Cc1c(O)cc3c(c1O2)C(N)=NC3` (stereo not drawn), for which the Potency result is “inactive”.

Regarding `CNC(=O)Nc1ccc(OC)c(NC(=O)NC(=O)c2cc(F)c(F)cc2Cl)c1`, the Potency result is “inactive”.

As for `CCCC(N[C@@H](C)C(=O)N1[C@H](C(=O)O)C[C@@H]2CCCC[C@@H]21)C(=O)OCC` (stereo partly drawn), the Potency result was “inactive”.

Consider `C/C=C(\C)C(=O)O[C@@H](C)[C@H]1CC[C@]2(O)C3CCC4C[C@@H](OC5CC(OC)C(OC6CC(OC)C(OC7CC(OC)C(OC8OC(C)C(OC9OC(CO)C(O)C(O)C9O)C(OC)C8O)C(C)O7)C(C)O6)C(C)O5)CC[C@]4(C)C3[C@H](O)[C@@H](O)[C@]12C` (stereo partly drawn), for which the activity change, negative = cytotoxicity was 1.78% [at 6.55 µM] (inactive).

With `CC1OC(O[C@H]2[C@@H](O)C[C@@]3(C)C([C@H](O)C[C@]4(C)C3CC=C3C5CC(C)(C)CC[C@]5(C(=O)OC5OC(CO)C(O)C(O)C5OC5OCC(OC6OCC(OC7OCC(O)C(O)C7O)C(O)C6O)C(OC6OCC(O)(CO)C6O)C5O)CC[C@]34C)[C@]2(C)CO)C(O)C(O)C1O` (stereo partly drawn), the activity change, negative = cytotoxicity is -2% [at 6.55 µM] (inactive).

Regarding `CCC(=O)N[C@@H]1Cc2ccccc2[C@H](c2ccccc2)C1`, the Potency entry was “inactive”.

Regarding `CCC(C)C1NC(=O)C2CCCN2C(=O)C(C(C)C)NC(=O)c2ccccc2NC(=O)C(Cc2ccc(O)cc2)NC(=O)C(C)NC(=O)C(C(C)O)NC1=O` (stereo not drawn) (cyclo([2Abz]VPITAY); configuration not given here), the Potency entry was “inactive”.

As to `C=C1CCC2C(C)(C(=O)O)CC(O)CC2(C)C1CC/C(C)=C/C(=O)O` (stereo not drawn), the Potency entry is “inactive”.

Take `COc1cc([C@@H]2Oc3c(OC)cc(CCCO)cc3[C@@H]2CO[C@@H]2O[C@H](CO)[C@@H](O)[C@H](O)[C@H]2O)ccc1O`: the Potency result was “inactive”.

As for `COc1cccc(-c2ccc([C@@H](Oc3cc(-c4ccc(C[C@H](N)C(=O)O)cc4)nc(N)n3)C(F)(F)F)cc2)c1`, the Potency entry was “inactive”.

Turning to `CCNC(=O)CCC/C=C\C[C@@H]1[C@@H](/C=C/C(O)CCc2ccccc2)[C@@H](O)C[C@@H]1O` (stereo partly drawn), the Potency entry was “inactive”.

As to `Cc1[nH]cnc1C1CCN(c2nc3cccc4c3n2CCC4=O)CC1`, the Potency result was “inactive”.

For the compound `C=C(C)[C@@H](C)[C@H]1O[C@]23C[C@]4(CO2)C(CCC2[C@@]5(C)CC[C@H](O[C@@H]6OC[C@H](O)[C@H](O[C@@H]7O[C@H](CO)[C@@H](O)[C@H](O)[C@H]7O)[C@H]6O[C@@H]6O[C@@H](CO)[C@H](O)[C@H]6O)C(C)(C)C5CC[C@]24C)C3[C@@](C)(O)[C@@H]1OC(C)=O` (stereo partly drawn), the activity change, negative = cytotoxicity is -2.35% [at 11.6 µM] (inactive).

In the case of `C/C1=C\C[C@H](O[C@@H]2O[C@H](CO)[C@@H](O)[C@H](O)[C@H]2O)/C(C)=C/[C@H]2OC(=O)[C@H](C)[C@@H]2CC1`, the Potency result is “inactive”.

Consider `COC(=O)[C@H](CC1C=NC=N1)NCC12CC3CC(CC(C3)C1)C2` (stereo partly drawn), for which the Potency entry is “inactive”.

As to `CC(C)C1=CCC(C)(O)C(OC2OC(CO)C(O)C(O)C2O)C1` (stereo not drawn), the Potency result is “inactive”.

In the case of `COc1cc(NC(=O)c2ccccn2)ccc1Cl`, the Potency result was “inactive”.

As for `NCCOCCOCCNC(=O)Cc1ccc(Nc2nc(NCc3ccc(F)cc3)nc(NCC3CCCCC3)n2)cc1`, the Potency result was “inactive”.

Consider `CCC(NC(=O)CC(NC(=O)C(CO)NC(=O)C(CC)NC(=O)c1ccc[nH]1)c1ccccc1)C(=O)O` (stereo not drawn), for which the Potency result was “inactive”.

As to `C=C1C[C@]23C[C@H]1CC[C@H]2[C@@]12C=C[C@H](O)[C@@](C)(C(=O)O1)[C@H]2[C@@H]3C(=O)O`, the Potency result is “inactive”.

In the case of `CC(C)CC(=O)OC[C@H]1O[C@@](COC(=O)CC(C)C)(O[C@H]2O[C@H](CO)[C@@H](O)[C@H](O)[C@H]2O)[C@@H](OC(=O)CC(C)C)[C@@H]1OC(=O)CC(C)C`, the Potency entry was “inactive”.

Regarding `COc1cc(C2c3cc(O)c(OC)cc3CC(CO)C2CO)ccc1O` (stereo not drawn), the Potency result is “inactive”.

For the compound `N#CCc1ccc(O)cc1O[C@@H]1O[C@H](CO)[C@@H](O)[C@H](O)[C@H]1O`, the Potency entry is “inactive”.

Consider `C=C1C[C@@]23CC[C@@H]4[C@](C)(C(=O)O)CCC[C@@]4(C)C2=CC[C@H]1C3`, for which the Potency result is “inactive”.

For `C[C@@H]1O[C@@H](O[C@H]2[C@H](OC(C#N)c3ccc(O)cc3)O[C@H](CO)[C@@H](O)[C@@H]2O)[C@H](O)[C@H](O)[C@H]1O` (stereo partly drawn), the Potency result is “inactive”.
